Experimental data taken from PubChem BioAssay AID504882 (Broad Institute, 2011).
Among all 1,200 compounds or so, about 290 (24%) were called active. Inconclusive results (about 9%) are left out. No rule for the calls is given here. These entries were drawn from the full list. Measured potencies and affinities stand elsewhere.

Experiment: LCL viability reduction – cell-based, plate reader, cherry-picks, set 2, cytotoxicity control, dose response (AID 504882)
Settings: EBV lymphoblastoid cells (LCL) viability; series mostly up to 19.5 µM

| Compound | outcome |
| --- | --- |
| CC(C)(C)c1ccc(C(=O)Nc2nnc(SCC(=O)NCC3CCCO3)s2)cc1 (stereo unspecified) | inactive |
| Cc1cc(NC(=O)CSc2ccnc(=O)[nH]2)no1 | inactive |
| CC(C)Cc1ccc([C@H](C)C(=O)O)cc1 | inactive |
| CS(=O)(=O)N(CC(=O)Nc1ccc(F)cc1F)C1CCCCC1 | inactive |
| O=C1CCC(C(=O)N2CCCCCC2)CN1CCc1ccc(Cl)cc1 (stereo unspecified) | inactive |
| S=C1SCN(Cc2ccccc2)CN1Cc1ccco1 | inactive |
| O=C1/C(=C/c2cccnc2)SC(=S)N1Cc1ccco1 | inactive |
| CC(C)NC(=O)N(C)C[C@H]1Oc2c(NC(=O)Nc3ccc4c(c3)OCO4)cccc2C(=O)N([C@H](C)CO)C[C@@H]1C | inactive |
| O=C1CCCN2N=C(SCC(=O)Nc3ccc(Br)cc3)SC2=N1 | inactive |
| COc1ccc(S(=O)(=O)NCCc2csc(-c3cccnc3)n2)cc1 | inactive |
| CC1Cc2ccccc2N1c1ncnc(N)c1[N+](=O)[O-] (stereo unspecified) | inactive |
| CC(=O)Nc1ccc(NC(=O)C(c2ccccc2)c2ccccc2)cc1 | inactive |
| O=C(Cc1ccc(Cl)cc1)NCC(=O)N1CCCCC1 | inactive |
| CCOC(=O)c1cn2nc(N3CCCC3)ccc2n1 | inactive |
| COc1cc2cc(C(=O)Nc3ccc4c(c3)OCCO4)[nH]c2cc1OC | inactive |
| COc1cc(/C=N/NC(=O)c2cc(C34CC5CC(CC(C5)C3)C4)[nH]n2)ccc1O | inactive |
| O=C(Nc1cc(S(=O)(=O)N2CCOCC2)ccc1Cl)c1ccncc1 | inactive |
| COC(=O)[C@H](C)[C@H]1C[C@]1(C)[C@H](NC(=O)OCc1ccccc1)c1ccccc1 | inactive |
| COc1ccccc1N1CCN(CCCNC(=O)C2CCCN(c3ncnc4c3nc3n4CCCCC3)C2)CC1 (stereo unspecified) | inactive |
| Cc1ccsc1/C=N/NC(=O)c1ccc2c(c1)OCCO2 | inactive |
| CCOC(=O)c1sc(NC(=O)CNCc2ccccn2)c(C(=O)OCC)c1C | inactive |
| CC(=O)c1c(C)[nH]c(C(=O)Nc2ccc(C)cn2)c1C | inactive |

| Compound | outcome |
| --- | --- |
| Cc1cccn2c(=O)c(C=NCCO)c(NCc3ccco3)nc12 | inactive |
| Clc1ccccc1C1=Nn2c(nnc2-c2ccncc2)SC1 | inactive |
| Cc1ccc(C(=O)Nc2cccc(C(F)(F)F)c2)cc1Nc1ncnc2nc[nH]c12 | inactive |
| c1cncc(CNc2ncnc3ccc(-c4ccoc4)cc23)c1 | inactive |
| Cc1sc2ncn(CC(=O)N3CCC(C(N)=O)CC3)c(=O)c2c1S(=O)(=O)N1CCOCC1 | inactive |
| Cc1ccc(N2CCN(C3=NC(=O)/C(=C\c4cn[nH]c4-c4ccccc4)S3)CC2)cc1 | inactive |
| CC1CCN(C(=O)/C(=C\c2cccs2)NC(=O)c2ccccc2)CC1 | inactive |
| C=CCN(c1ccc(C(=O)Nc2ccc3c(c2)n(C)c(=O)n3C)cc1)S(C)(=O)=O | inactive |
| COC(=O)c1cccc(COC(=O)c2ccccc2NC(=O)c2ccco2)c1 | inactive |
| C[C@]12CC[C@@H]3c4ccc(OS(=O)(=O)O)cc4CC[C@H]3[C@@H]1CCC2=O | inactive |
| COc1ccccc1C(=O)NC(=O)CSc1nnc(N)s1 | inactive |
| c1csc(CNc2ncnc3ccc(-c4ccoc4)cc23)c1 | inactive |
| COc1ccc(C(=O)CSc2nnc(Cc3ccccc3)o2)cc1 | inactive |
| CC[C@H]1OC(=O)[C@H](C)[C@@H](O[C@H]2C[C@@](C)(OC)[C@@H](O)[C@H](C)O2)[C@H](C)[C@@H](O[C@@H]2O[C@H](C)C[C@H](N(C)C)[C@H]2O)[C@](C)(O)C[C@@H](C)C(=NOCOCCOC)[C@H](C)[C@@H](O)[C@]1(C)O | inactive |
| N=C1S/C(=C\c2ccccc2)C(=O)N1c1ccc(F)cc1 | inactive |
| CCC(=O)OC1c2ccccc2C(=O)N1Cc1ccccc1 (stereo unspecified) | inactive |
| CC(=O)/C=C/c1ccccc1O | inactive |
| CNc1ccc(Br)cc(C(=O)/C=C/c2cccc(OC)c2)c1=O | inactive |
| CNc1ccc(Br)cc(C(=O)/C=C/c2cc(OC)ccc2OC)c1=O | inactive |
| COC(=O)C1=C(C)N(CCCC(=O)O)C(=O)NC1c1cccc(Cl)c1Cl (stereo unspecified) | inactive |
| O=C(CSc1nnc(NC(=O)c2ccc3c(c2)OCO3)s1)NCc1ccco1 | inactive |
| CCOc1ccc(C(=O)Nc2nnc(SCC(=O)NCC3CCCO3)s2)cc1 (stereo unspecified) | inactive |

| Compound | outcome |
| --- | --- |
| COc1ccc(C(=O)OCC(=O)c2c[nH]c3ccccc23)cc1OC | inactive |
| O=C1NC(=O)/C(=C\c2ccc(OCc3cccc(C(=O)O)c3)c(Cl)c2)N1 | inactive |
| O=C(CN(Cc1cccs1)C(=O)CNS(=O)(=O)c1ccccc1)NCc1ccco1 | inactive |
| Cc1ccc(S(=O)(=O)N2CCN(C(=O)CSc3nnnn3C)C2)cc1 | inactive |
| O=C(O)/C=C/c1ccc(Cn2ccnc2)cc1 | inactive |
| Cc1ccccc1NC(=O)CN1C(=O)S/C(=C\c2cccn2-c2cccc(C(=O)O)c2)C1=O | inactive |
| CC(C)[C@H](N[C@@H](C)c1ccccc1)c1c(O)ccc2ccccc12 | inactive |
| O=C(C1CC1)N1N=C(c2ccc(Br)cc2)CC1(O)C(F)(F)F (stereo unspecified) | inactive |
| CN1CCN(CCOc2ccc(Cc3ccccc3)cc2)CC1 | inactive |
| CN(C)S(=O)(=O)c1ccc(Cl)c(C(=O)NCCNC(=O)c2cc(S(=O)(=O)N(C)C)ccc2Cl)c1 | inactive |
| CCCc1cc(=O)c2c(O)ccc(OC)c2o1 | inactive |
| O=c1cc(C2CCCCC2)[nH]c(=O)[nH]1 | inactive |
| CC(=O)OCC(=O)[C@@]1(O)CC[C@H]2[C@@H]3CCC4=CC(=O)CC[C@]4(C)[C@H]3[C@@H](O)C[C@@]21C | inactive |
| O=C(/C=C/Nc1cccc(C(F)(F)F)c1)C(F)(F)F | inactive |
| O=C(CN1CCN(S(=O)(=O)c2ccc(F)cc2)CC1)Nc1cccc(C(F)(F)F)c1 | inactive |
| O=C(c1ccco1)N1CCN(S(=O)(=O)/C=C/c2ccccc2)CC1 | inactive |
| O=C(Nc1ncccc1O)c1ccc(S(=O)(=O)NCc2ccco2)cc1 | inactive |
| CCOC(=O)C1=C(C)N(C)C(=O)NC1c1ccccc1OC (stereo unspecified) | inactive |
| Cc1cc(=S)[nH]c2ccccc12 | inactive |
| CC(=O)Oc1ccc(C(=O)Nc2cccnc2)cc1 | inactive |
| CC(C)CCNC(=O)C1CCN(S(=O)(=O)c2ccc3c(c2)CC(C)N3C(=O)C2CC2)CC1 (stereo unspecified) | inactive |
| Cc1ccc2c(c1)N(CC(=O)N1CCCC1)C(=O)c1cccnc1O2 | inactive |
